This is a sample that favours compounds with a hit; in the whole collection about 2.4% have one here.
D2 ag-1 – Beta-Arrestin HTS for Positive Allosteric Modulators of the Human D2 Dopamine Receptor: Agonists; activation, % (concentration not given with the values); DiscoveRx PathHunter D2 beta-arrestin, luminescence, 90 min; 100% = 57 uM dopamine signal; 360,000 tested, 0.084% active; in the data active = activation above about 40%; inconclusive = between about 15% and that limit
Target sequence (P14416 whole entry, looked up): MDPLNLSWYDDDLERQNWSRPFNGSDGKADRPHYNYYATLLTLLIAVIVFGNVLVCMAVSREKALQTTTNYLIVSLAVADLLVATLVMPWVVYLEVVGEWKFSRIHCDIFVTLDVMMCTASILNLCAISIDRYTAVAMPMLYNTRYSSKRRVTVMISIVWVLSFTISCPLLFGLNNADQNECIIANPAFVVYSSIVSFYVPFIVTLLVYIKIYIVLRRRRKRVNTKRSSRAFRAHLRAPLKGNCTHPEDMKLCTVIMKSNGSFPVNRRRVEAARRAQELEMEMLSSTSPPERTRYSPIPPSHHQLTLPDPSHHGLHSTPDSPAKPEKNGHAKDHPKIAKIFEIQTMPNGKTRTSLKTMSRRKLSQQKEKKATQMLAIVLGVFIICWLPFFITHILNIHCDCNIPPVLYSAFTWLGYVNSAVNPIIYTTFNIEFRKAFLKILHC
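Agonist mode: compounds alone added to overnight-plated D2 PathHunter cells for 90 min at 37 C, with 57 uM final dopamine (EC100) defining full response. Beta-arrestin recruitment detected by chemiluminescent reagent, read after 1 h at ambient temperature.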
D2 antagonist – HTS Assay for Allosteric Antagonists of the Human D2 Dopamine Receptor: Primary Screen for Antagonists; D(2) dopamine receptor (Homo sapiens), P14416; HEK293 TREx D2 cells, calcium flux, dopamine EC80; inhibition, % at 10 µM; 340,000 tested, 2% active; in the data active = inhibition above about 30%; inactive = below that, where a call was filed
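Inhibition of EC80 dopamine-driven calcium flux, recorded kinetically, defines activity here; cells are a tetracycline-induced HEK293 T-REx line expressing force-coupled D2.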
D2 PAM-1 – Beta-Arrestin HTS for Positive Allosteric Modulators of the Human D2 Dopamine Receptor: Potentiators. DiscoveRx D2 beta-arrestin cells, luminescence, 90 min; 100% = 57 uM dopamine signal. potentiation, % (no concentration beside the values). 360,000 tested, 0.23% active; in the data active = potentiation above about 50%; inconclusive = mostly about 30% to 49%
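PathHunter D2 cells, attached overnight at 37 deg C, received compound in DMSO plus dopamine at EC20 (50 nM final) for 90 min at 37 deg C. Beta-arrestin recruitment was read as luminescence after 1 h with detection reagent at ambient temperature.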
D2 ag-2 – HTS Assay for Allosteric Agonists of the Human D2 Dopamine Receptor: Primary Screen for Agonists. D(2) dopamine receptor (Homo sapiens), P14416. HEK293 T-REx D2 cells, calcium flux agonist mode. activation, % at 2 µM. 340,000 tested, 0.53% active;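 active = activation over 3 SD above normal in the single-dose calcium agonist read, cut at about 30% in these data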
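Agonism is scored from calcium flux in a force-coupled, inducible HEK293 cell line expressing D2, read kinetically for 180 s after compound addition against dopamine controls.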
D2 PAM-2 – HTS Assay for Positive Allosteric Modulators of the Human D2 Dopamine Receptor: Primary Screen for Potentiators | D(2) dopamine receptor (Homo sapiens), P14416 | HEK293 T-REx D2, calcium flux, EC20 dopamine potentiation | potentiation, % at 10 µM | 340,000 tested, 0.34% active | AID 485347, 2010;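 active = potentiation over 3 SD above the plate norm, cut at about 30% in these data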
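Primary screen. Calcium kinetics in induced HEK293 T-REx D2 cells: compound pre-addition 180 s, EC20 dopamine, 180 s more.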
Numbers stand for hits; 0 = inactive; ? = inconclusive; - = no result given.

SMILES	D2 ag-1	D2 antagonist	D2 PAM-1	D2 ag-2	D2 PAM-2
Cn1c(=O)c2c(-c3ccccc3)n3c(c2n(C)c1=O)C(c1ccccc1[N+](=O)[O-])Nc1ccccc1-3 (stereo not drawn)	-	-	-	0	0
Cc1nc(NCc2ccco2)[nH]c(=O)c1CCC(C)C	0	30	0	0	-
COc1ccc(NC(c2ccccc2)c2ccncc2)cc1 (stereo not drawn)	0	41	0	0	0
CC1CCCN(CCCOc2ccccc2-c2ccccc2)C1 (stereo not drawn)	0	73	0	0	0
c1ccc(OCCN2CCN(C(c3ccccc3)c3ccccc3)CC2)cc1	0	46	0	0	0
O=C(O)c1cc2c(s1)-c1ccccc1OC2	0	0	0	0	0
CCOc1cc(Cl)c(NC(=O)CC)cc1OCC	0	70.7	0	0	0
CSCCC(NS(=O)(=O)c1ccc(Cl)c(Cl)c1)C(=O)O (stereo not drawn)	0	0	0	0	0
COc1cccc(N2CCN(CC(=O)Nc3ccc(-n4cnnn4)cc3)CC2)c1	0	0	0	0	0
O=S1(=O)CCC(NC(=S)Nc2ccc3ccccc3c2)C1 (stereo not drawn)	0	0	0	0	0
O=C(COc1ccccc1)OCC(=O)c1ccc(S(=O)(=O)N2CCCCC2)cc1	0	31	0	0	0
COc1cc(C)ccc1OCCSc1nc2ccc(NC(=O)c3ccccc3F)cc2s1	-	-	-	0	-
Cc1cc(N2CCOCC2)nc2ccc(NC(=O)CCC(=O)N3CCN(c4ccccc4)CC3)cc12	0	0	0	0	31
O=C(CN1C(=O)S/C(=C\c2cccs2)C1=O)Nc1ccc(C(=O)O)c(O)c1	0	40	0	0	0
COc1cc(CNC(=O)Nc2cccn3nc(COCCO)nc23)cc(OC)c1OC	0	-	0	-	-
CCOC(=O)C1CC(=NO)c2ccc(OC)c(OC)c2C1 (stereo not drawn)	0	-	0	-	-
CC(=O)c1cccc(NS(=O)(=O)c2ccc(N/C=C\C(=O)c3ccc(C)cc3)cc2)c1	0	0	64	0	0
CCCCC(=O)Nc1ccc2oc(-c3ccncc3)nc2c1	0	-	0	-	-
Cc1cnn(C(=O)c2cc(-c3ccccc3)nc3ccccc23)c1	0	54.9	0	0	0
O=C(CCN=C1NS(=O)(=O)c2ccccc21)OCc1nnc(-c2ccc([N+](=O)[O-])cc2)o1	0	-	69	-	-
C[C@H](NC(=O)OCc1ccccc1)c1nnc([C@H](Cc2ccccc2)NC(=O)OC(C)(C)C)o1	0	30.9	0	0	0
Cc1ccc(C(=O)Nc2cccc(C(=O)OCc3cc(=O)n4nc(C5CC5)sc4n3)c2)cc1	-	-	-	0	0
CCOc1ccccc1C(O)C1=CC(=O)c2ccccc2C1=O (stereo not drawn)	0	-	58	-	-
COc1ccc2ccccc2c1/C=N/Nc1cccc(C(=O)O)c1	0	0	0	0	0
C(#Cc1ccccc1)CN1CCCCC1	0	0	0	0	0
SMILES	D2 ag-1	D2 antagonist	D2 PAM-1	D2 ag-2	D2 PAM-2
COc1ccccc1C(=O)Nc1ccc(-c2cc(C(F)(F)F)nn2-c2ccccc2)cc1	-	-	-	0	0
CCC(C)(C)NC(=O)C(c1cccnc1)N(C(=O)c1csnn1)c1ccccc1 (stereo not drawn)	0	0	0	0	40
O=C(NCc1cccc(CNC(=O)C(=O)NCC2CCCO2)c1)C(=O)NCC1CCCO1 (stereo not drawn)	0	30	0	0	0
COc1ccc(-n2c(O)c(/C=N/NS(=O)(=O)c3cc(C)ccc3C)c3ccccc3c2=O)cc1OC	0	0	0	41	0
CSCCC(N=C1NS(=O)(=O)c2ccccc21)C(=O)NCCc1ccccc1 (stereo not drawn)	0	42	0	0	0
CC1CCCN(Cc2c(O)ccc3c4c(c(=O)oc23)CCCC4)C1 (stereo not drawn)	0	36.0	0	0	0
NC(N)=N/N=C/c1ccc(OS(=O)(=O)c2ccccc2)cc1	0	30	0	0	0
CC(C)N1C(=O)c2ccccc2C1C(=O)NC1CCCCCC1 (stereo not drawn)	0	0	0	0	31.3
Cc1ccc(C)c(N2CCN(c3c(CN4CCCC4)c(=O)oc4ccccc34)CC2)c1	-	-	-	0	0
CCCCN1C(=O)c2[nH]nc(-c3ccccc3O)c2C1c1ccc(C(C)(C)C)cc1 (stereo not drawn)	-	-	-	0	0
NC(=O)c1ccccc1NC(=O)CC12CC3CC(CC(Br)(C3)C1)C2	0	0	0	0	36
CC(=O)Nc1ccc(S(=O)(=O)NCC2CCCO2)cc1 (stereo not drawn)	0	-	0	-	-
CCCOc1ccc(-c2nonc2NC(=O)c2cc(OC)c(OC)c(OC)c2)cc1OCCC	-	-	-	0	0
O=C(COC(=O)c1ccc(O)cc1)NCc1ccc2c(c1)OCO2	0	0	0	0	0
COc1ccc2c(c1)c1c(c(=O)n(Cc3ccccc3)c(=O)n1Cc1ccc(C)cc1)n2C	-	-	-	0	0
Cc1cc(C)c(NC(=O)C(C)Sc2nnc(-c3ccco3)n2-c2ccccc2)c(C)c1 (stereo not drawn)	-	0	-	0	0
COc1ccc(C(=O)Nc2nnc(Cc3ccc(OC)c(OC)c3)s2)c(OC)c1	0	0	0	0	0
CC1CCC/C(=N/Nc2ccc([N+](=O)[O-])cc2[N+](=O)[O-])C1 (stereo not drawn)	0	0	74.4	0	0
Clc1ccc(Nc2ncnc3ccc(Br)cc23)cc1	0	34	0	0	0
CCOC(=O)N1CCc2c(sc(NCc3cccc(F)c3)c2C(=O)Nc2ccc(OC)cc2OC)C1	-	-	-	0	0
CC(C(=O)OCC(=O)c1ccc(Br)cc1)N1C(=O)C2C3C=CC(C3)C2C1=O (stereo not drawn)	0	0	0	0	32.2
Cc1ccc(NS(=O)(=O)c2cccc(C(=O)NC3CCN(Cc4ccccc4)CC3)c2)c(C)c1	0	-	0	-	-
Cn1ccsc1=NC(=O)c1ccc(OC(F)(F)F)cc1	0	0	0	0	0
CCN(C1CCCCC1)S(=O)(=O)c1ccc(S(=O)(=O)N2CCN(CCC#N)CC2)cc1	0	37.6	0	0	0
CC(=O)NC(c1cccc(F)c1)c1nc(-c2ccc(N(C)C)cc2)cs1 (stereo not drawn)	0	-	0	-	-
O=C(NCc1ccccc1)C(c1cccnc1)N(C(=O)c1ccccn1)c1ccccc1F (stereo not drawn)	0	0	0	0	0
Cn1c(=O)c2c(nc(Oc3ccccc3)n2Cc2c(Cl)cccc2Cl)n(C)c1=O	-	-	-	0	0
CCN1CCc2nc(N)oc2CC1	0	0	0	0	0
CC1CCC2(CC1)NC(=O)N(CC(=O)Nc1sc3c(c1C(N)=O)CCC3)C2=O (stereo not drawn)	0	38	0	0	0
